From PubChem BioAssay AID430 (Sanford-Burnham Center for Chemical Genomics, 2006) come the findings set out here.

Screen size: about 63,000 compounds; about 1,100 (1.7%) were called active. The sample holds actives, similar compounds and a random draw of the others, so the mix is not that of the screen. No stated cut-off is given here; in the data, active means cytotoxicity above about 50%; inactive means the rest. Results with a measured potency or affinity are listed apart.

The nature of the assay: HPDE-C7 pancreatic duct cell viability loss – fluorescence, HTS (AID 430).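 Further: cells exposed to compound for 48 hours before viability readout; 0% = vehicle and 100% = reference cytotoxic drug.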 The settings on record: HPDE-C7 pancreatic duct cells viability, at 10 µM, hits give high values.
Regarding `CC1=C(C)SC(=C(C#N)c2nnc(N3CCOCC3)n2-c2ccccc2)S1`, the cytotoxicity is 23.4% (inactive).

As for `COc1ccccc1-c1cc(C(=O)Nc2c(F)cc(F)cc2Br)no1`, the cytotoxicity was -10.6% (inactive).

As to `CCOc1ccccc1Nc1nc(N)nc(CSc2nncn2C)n1`, the cytotoxicity is -1.9% (inactive). Take `COC(=O)c1ccc(C)c(NS(=O)(=O)c2ccc(NC(C)=O)cc2)c1`: the cytotoxicity is 20.6% (inactive). In the case of `O=C1OCCN1CCN(CN1C(=O)CCC1=O)CN1C(=O)CCC1=O`, the cytotoxicity was 5.9% (inactive). With `COC(=O)c1cc2c(cc1Cl)SC(=NCCCN1CCOCC1)NS2(=O)=O`, the cytotoxicity was -1.2% (inactive).

In the case of `Cc1ccc(Cl)cc1N1CCN(Cc2nnnn2C2CCCCC2)CC1`, the cytotoxicity is -16% (inactive). As to `CCc1nc(N2CCN(C(=O)c3ccco3)CC2)c2oc3ccccc3c2n1`, the cytotoxicity was 22.2% (inactive). In the case of `CS(=O)(=O)N1CCC(C(=O)NCc2ccc(F)cc2Cl)CC1`, the cytotoxicity was -2.6% (inactive). As for `Cc1cc(C(=O)N2CCN(S(C)(=O)=O)CC2)sc1-c1ccccc1`, the figure is -3% (inactive); as for `O=C(O)c1cccc(CN2C(=O)SC(Nc3ccccc3)C2=O)c1` (configuration not stated), -3.2% (inactive).

Regarding `Cc1[nH]nc2c1C1(CCN(C(=O)c3ccccc3)CC1)C(C#N)=C(N)O2`, the cytotoxicity was -19.1% (inactive). As for `CCC(CC)C(=O)Nc1nnc(-c2cccs2)s1`, the figure is 5% (inactive); as for `O=C(NCCC1=CCCCC1)C1CC(=O)N(C2CCCCC2)C1` (configuration not stated), 1.5% (inactive).

Turning to `O=C(CSc1nnc(SCc2ccc(Cl)cc2)s1)N1CCN(C(=O)c2ccco2)CC1`, the cytotoxicity was -25.8% (inactive). `Oc1ccccc1-c1nnc(COc2ccc(Cl)cc2Cl)o1`: the cytotoxicity is 35.9% (inactive). With `CN(C)S(=O)(=O)c1cccc(C(=O)OCC(=O)Nc2ccccc2OC(F)F)c1`, the cytotoxicity was 0.1% (inactive). For `COc1cccc(-c2nn3c(-c4ccco4)nnc3s2)c1`, the cytotoxicity was -0.7% (inactive). Turning to `CCCNC(=O)NC(=O)COC(=O)c1ccc(OC)c(S(=O)(=O)N2CCCc3ccccc32)c1`, the cytotoxicity is 0.1% (inactive).

For `COc1ccc(C(=O)Nc2nc3ccccc3[nH]2)cc1OC`, the cytotoxicity is -5.6% (inactive). As for `O=C(Nc1ncccc1Cl)c1cccc(F)c1`, the figure is 62.6% (active); as for `Nc1nc(-c2ccc(Cl)cc2)nn1C(=O)c1cccnc1`, 9.3% (inactive); as for `Cc1ccc(/C(O)=C2/C(=O)C(=O)N(Cc3cccnc3)C2c2ccccn2)cc1` (configuration not stated), 10.4% (inactive). Take `COC(=O)c1ccc2[nH]c(C)cc(=O)c2c1`: the cytotoxicity is -15.1% (inactive). Regarding `CCN(CC)C(=O)CSc1nnc(-c2cccs2)n1Cc1ccco1`, the cytotoxicity is 17.7% (inactive).

Take `CC(C)=CC(=O)Nc1ccccc1C(N)=O`: the cytotoxicity was 3.7% (inactive). On to `CCc1cc2c(=O)c(-c3nc4ccccc4[nH]3)coc2cc1OC(=O)N1CCOCC1`, for which the cytotoxicity is -31.2% (inactive). In the case of `Cc1cc(C(=O)CSc2nnc(Nc3ccccc3)s2)c(C)n1CC1CCCO1` (configuration not stated) it was 2.6% (inactive). Take `CCSc1nnc(NC(=O)CSc2nccn2-c2cc(C)cc(C)c2)s1`: the cytotoxicity is -2.2% (inactive). `COc1cc2nc(NC(=O)c3ccccc3)[nH]c(=O)c2cc1OC`: the cytotoxicity was 13.3% (inactive). For the compound `CCN(C(=O)c1coc(=O)c2ccccc12)c1cc(OC)ccc1OC`, the cytotoxicity is -6.4% (inactive). Regarding `O=C(Nc1ccc2nc(-c3ccco3)c(-c3ccco3)nc2c1)N1CCCCCC1`, the cytotoxicity was 29.1% (inactive). On to `CCCS(=O)(=O)c1c(S(=O)(=O)CCC)c2ccccn2c1C(=O)OC`, for which the cytotoxicity is -3.7% (inactive). Consider `CCOc1ccc(-c2[nH]ncc2Oc2cccc(OC)c2)c(O)c1`, for which the cytotoxicity is 55.5% (active). In the case of `CCOc1ccc(NS(=O)(=O)c2ccc(SC)cc2)cc1` it was 7.2% (inactive); in that of `CC(NC(=O)Cn1cnc2c1c(=O)n(C)c(=O)n2C)c1ccccc1` (configuration not stated), -1.6% (inactive); in that of `CCOC(=O)c1sc(NC(=O)c2cccc(S(=O)(=O)N3CCN(C)CC3)c2)cc1C`, 51% (active).

For the compound `CCNC(=O)N1c2ccc(OC)cc2C(C)=CC1(C)C`, the cytotoxicity was 3.2% (inactive). Take `CC1CCCN(S(=O)(=O)c2ccc(NC(=O)c3cccc(-n4cnnn4)c3)cc2)C1` (configuration not stated): the cytotoxicity is 18.2% (inactive). For the compound `CC(C)CC(=O)Nc1ccc(-c2cn3ccsc3n2)cc1`, the cytotoxicity is 51.9% (active). For `CCN(CC)c1ccc(/C=N/n2nnnc2N)c(O)c1`, the cytotoxicity was -2.7% (inactive). On to `COc1ccc(CCN2C(=O)c3[nH]nc(-c4ccccc4O)c3C2c2ccccc2)cc1OC` (configuration not stated), for which the cytotoxicity is 54.9% (active). Regarding `CCN(CC)S(=O)(=O)c1ccc(-c2nnc(SCC(=O)Nc3ccc4c(c3)OCO4)o2)cc1`, the cytotoxicity is 3.5% (inactive). On to `O=C(c1cc(-c2ccncc2)nc2ccc(Br)cc12)N1CCN(c2ccccn2)CC1`, for which the cytotoxicity is 12.7% (inactive). As for `CCOc1ccc(-c2[nH]ncc2Oc2ccccc2OC)c(O)c1`, the cytotoxicity is 65.8% (active). As for `CCn1ncc(C2=NOC(C(=O)Nc3c(C)nn(Cc4ccc(F)cc4)c3C)C2)c1C` (configuration not stated), the figure is 25.1% (inactive). As for `CCNC(=O)N1C(=O)C2(OCCO2)c2ccccc21`, the cytotoxicity was -15.9% (inactive).

Consider `CCCC(c1nnnn1C(C)(C)CC)N(Cc1ccco1)Cc1cc2ccc(OC)cc2[nH]c1=O` (configuration not stated), for which the cytotoxicity was 72.9% (active). As to `CCCOc1ccc(C(=O)NCc2cccnc2)cc1`, the cytotoxicity is -13.2% (inactive). As to `CC1(C)Cc2c(C#N)c(SCc3ccccc3)nc(N3CCOCC3)c2CO1`, the cytotoxicity is 18.9% (inactive). Regarding `COc1cc(C2c3c(n[nH]c3C)C(=O)N2c2ccc(Br)cc2)ccc1O` (configuration not stated), the cytotoxicity was 27.9% (inactive). For `CC1(C)CC(=O)C2=C(C1)N(CCN1CCOCC1)C1=C(C(=O)CC(C)(C)C1)C2c1cccc(Cl)c1`, the cytotoxicity is 3.8% (inactive). On to `COc1ccc(OC)c(C(c2nnnn2CC2CCCO2)N2CCN(C3CCCC3)CC2)c1` (configuration not stated), for which the cytotoxicity is -10.4% (inactive). Consider `CCOC(=O)c1[nH]c2ccc(OCC)cc2c1NC(=O)CN1CCN(c2ccccc2)CC1`, for which the cytotoxicity is 4.4% (inactive). On to `CCOc1ccccc1OCC(=O)O`, for which the cytotoxicity is 4.2% (inactive). In the case of `COc1cccc(-c2cc(C(F)(F)F)nc(N3CCCCC3)n2)c1` it was -12.8% (inactive); in that of `COc1cccc(OC)c1-c1nn2c(-c3cc(-c4ccccc4)n[nH]3)nnc2s1`, 68.9% (active). For the compound `O=C(Nc1cc(=O)c2ccccc2o1)N1CCOCC1`, the cytotoxicity was 11.2% (inactive). As to `O=C(O)C1CCCCC1C(=O)OCCCCOC(=O)C1CCCCC1C(=O)O` (configuration not stated), the cytotoxicity is 3.9% (inactive).

Regarding `Cc1nnc(Nc2ccc(C(=O)NCCO)cc2)c2ccccc12`, the cytotoxicity is 8.6% (inactive). Regarding `CCOC(=O)C1=C(C)OC(N)=C(C#N)C1c1ccc(OC)c(C)c1OC` (configuration not stated), the cytotoxicity is -1.3% (inactive).

As to `S=c1[nH]nc(Cc2c[nH]c3ccccc23)o1`, the cytotoxicity is -0.8% (inactive). As for `COc1ccc(C(=O)N2CCc3cc(OC)c(OC)cc3C2)cc1OC`, the figure is 5.8% (inactive); as for `Fc1ccc(Br)cc1C1C=C(c2ccc(Br)s2)Nc2ncnn21` (configuration not stated), 55% (active). With `O=C(Nc1ccc(Cl)cn1)c1cccnc1`, the cytotoxicity was 13% (inactive). Turning to `CCOc1ccc(S(=O)(=O)Nc2cccc(Cl)c2)cc1`, the cytotoxicity is 57.6% (active). As to `CCCCCCNS(=O)(=O)c1ccc(Cl)s1`, the cytotoxicity is -26.3% (inactive). In the case of `Cn1c(NCCO)nc2c(c1=O)C1(CCCCC1)Cc1ccccc1-2`, the cytotoxicity is 8.3% (inactive). With `CCN1CCN(c2nc(-c3cccnc3)nc3ccccc23)CC1`, the cytotoxicity was -27.8% (inactive). In the case of `O=C(CSC1=NCCS1)Nc1ccccc1F`, the cytotoxicity was -3.4% (inactive). `Cc1cccc(NS(=O)(=O)c2cccs2)n1`: the cytotoxicity is -0.9% (inactive).

Turning to `CCOCC(=O)Nc1nnc(Cc2ccc(OC)c(OC)c2)s1`, the cytotoxicity was -11.9% (inactive).

Take `COc1ccc(NC(=O)c2cc(-c3ccccc3OC)on2)cc1`: the cytotoxicity was 54.3% (active). As for `O=C(O)c1ccccc1NS(=O)(=O)c1cccc2cccnc12`, the figure is 21.6% (inactive); as for `O=C(C1=C(O)C(=O)N(c2ncccn2)C1c1ccc(Cl)c(Cl)c1)c1ccco1` (configuration not stated), 7.8% (inactive); as for `O=C(Cc1cn2ccsc2n1)Nc1nc2c(s1)CCCC2`, 6.8% (inactive). In the case of `COc1cccc(C(=O)Nc2ccc(C)cc2)c1` it was -1.9% (inactive); in that of `CN1C(=O)C(O)(CC(=O)c2cccc(-n3cccc3)c2)c2ccccc21` (configuration not stated), -0.5% (inactive). Turning to `CCCCCc1c(C)nc(NCc2ccccc2)[nH]c1=O`, the cytotoxicity is -8.7% (inactive). As for `COc1cccc(C2=NOC(C(=O)N3CCN(C(=O)c4ccco4)CC3)C2)c1` (configuration not stated), the cytotoxicity was -8.5% (inactive). Take `CCOC(=O)c1sc(NC(=O)c2ccco2)nc1C`: the cytotoxicity was -1.4% (inactive).

For `COC(=O)c1nc2n(n1)C(c1ccc(OC)c(OC)c1OC)C1=C(CCCC1=O)N2` (configuration not stated), the cytotoxicity was 2.9% (inactive). Take `CCN(c1cccc(C)c1)S(=O)(=O)c1ccc2c(c1)CCN2C(C)=O`: the cytotoxicity was 46.6% (inactive). In the case of `C=CCn1c(N)c(C(=O)NCc2ccco2)sc1=S`, the cytotoxicity was 2.4% (inactive). With `Cc1cccc(NC(=O)Nc2ccc(C#N)cc2)n1`, the cytotoxicity is -0.1% (inactive). For `Cc1ccccc1Cn1cc(NC(=O)c2cc3nc(-c4ccco4)cc(C(F)(F)F)n3n2)cn1`, the cytotoxicity was 29.2% (inactive). With `CCC(=O)Nc1c(C#N)c2nc3ccccc3nc2n1-c1ccccc1C`, the cytotoxicity is 2.9% (inactive). In the case of `O=C1CC(c2ccco2)CC(O)=C1C=Nc1cc(Cl)ccc1O` (configuration not stated), the cytotoxicity is 55.5% (active).

For the compound `CN1CCCN(CC(O)COCc2cccs2)CC1` (configuration not stated), the cytotoxicity was 0.9% (inactive). In the case of `O=C(Nc1nc2c(s1)CCCC2)c1cc2n(n1)C(C(F)(F)F)CC(C1CC1)N2` (configuration not stated) it was 45.6% (inactive).

As to `COc1cccc(-c2nnc3sc(-c4ccco4)nn23)c1`, the cytotoxicity is 58% (active). As for `Cc1ccc(-c2nnn(CC(=O)N(Cc3cccs3)C(C(=O)NC(C)(C)C)c3ccco3)n2)o1` (configuration not stated), the figure is -3.6% (inactive); as for `O=C(Oc1cccc(Oc2ccccc2)c1)N1CCOCC1`, -6.3% (inactive). For `C=C(c1ccc(O)cc1)c1ccc(O)cc1`, the cytotoxicity is -12.8% (inactive).

As for `O=C(Nc1c(F)cc(F)cc1Br)c1cc(-c2ccc(O)cc2)on1`, the cytotoxicity is 54.4% (active). For `Cn1c(N2CCCC2)nc2c1c(=O)n(Cc1ccc(Cl)cc1)c(=O)n2C`, the cytotoxicity is 1.7% (inactive). `COc1ccc(C(=O)Oc2ccc(C(C)=O)cc2)c(OC)c1`: the cytotoxicity was 13.4% (inactive).
